Several values for one entry are separate records, joined by “and”; a condition that tells them apart may be missing. Identical values can stand only once. Records with an inconclusive call do not appear. Activity calls are given as the source filed them.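 How the source made its calls, unless noted: active means compounds whose cell count with miR-34 switched on is under 0.7 times the count with it off; inactive means the rest.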
What was measured:
[1] = P. berghei load reduction in hepatocytes – cell-based, HepG2, luciferase luminescence, HepG2 viability, primary screen (AID 624349; in the data active means parasite load remaining mostly below about 12%, no sharp cut-off; inactive means mostly above about 10%;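 further: 100% = mean of DMSO negative control wells on the same plate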); settings: P. berghei liver stage in HepG2, luciferase luminescence, concentration not given here; parasite load remaining: stronger effect = lower value; viability: measured here: HepG2 viability without parasites
[2] = Wnt pathway potentiators raising nuclear beta-catenin – imaging, WNT3A-conditioned medium, mouse C2C12, NPC library, primary screen (AID 1117326; in the data active means nuclear beta-catenin stimulation mostly above about 4.2%, no sharp cut-off; inactive means mostly below about 10%); settings: stronger effect = higher value
[3] = stimulators of insulin release from INS-1E, primary screen, cell-based, 5 mM glucose, NPC library (AID 1117329;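 active means compound raises insulin release from rat beta cells at 5 mM glucose, no numeric limit stated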); settings: rat INS-1E insulin secretion, at 10 µM, stronger effect = higher value
[4] = growth inhibition of GSK3B-pretreated HCT116 cells – cell-based, CellTiter-Glo, 0.2 to 20 µM (AID 1117336;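 active means compounds lowering colon cancer cell viability after pretreatment blocking the GSK3B kinase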); settings: HCT116 viability after GSK3B inhibitor, at 20 µM, stronger effect = higher value
[5] = inhibition of endothelial tube formation, primary screen, imaging, VEGF stimulated, CD31 staining, tube area, NPC library (AID 1117340;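 active means compound that reduces growth-factor-driven endothelial tube area in a mixed cell culture, no cutoff stated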); settings: VEGF-stimulated ADSC/ECFC co-culture, at 10 µM, stronger effect = higher value
[6] = GLP1 release stimulators, primary, NCI-H716, NPC library (AID 1117341;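 active means compound raises GLP1 secretion from the human gut endocrine cells, with no numeric limit stated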); settings: NCI-H716 cells, at 10 µM, stronger effect = higher value
[7] = HCT116 colon cancer cell growth inhibition, primary screen, CellTiter-Glo luminescence, NPC library (AID 1117342;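 active means compounds that lower survival of HCT116 colon cancer cells in the luminescence readout, no numeric limit stated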); settings: at 20 µM (top of the series)
[8] = reduced SW480 viability measured with CellTiter-Glo, NPC library, primary (AID 1117343;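 active means compounds that lower viability of the colon cancer cells in the luminescence readout, with no numeric limit stated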); settings: CellTiter-Glo luminescence; at 20 µM (top of the series) unless noted
[9] = NPC library primary testing for decreased DLD-1 cell viability via CellTiter-Glo (AID 1117346;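 active means compounds that lower survival of DLD-1 colon cancer cells in the luminescence readout, no cutoff given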); settings: DLD-1 viability, CellTiter-Glo luminescence; at 20 µM (top of the series)
[10] = EMT-state selective cytotoxicity in co-culture – imaging, PC-3E GFP, TEM4-18 mCherry, primary screen (AID 1345086;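 active means compounds killing one labelled cell type while sparing the other, by normalised counts and ratio limits, not self-fluorescent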;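 further: cells exposed to compound for 72 h before imaging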;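 on red/green cell ratio (normalised): normalised mesenchymal count divided by normalised epithelial count so high means epithelial killing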); settings: PC-3E GFP / TEM4-18 mCherry co-culture, imaging cell counts, at 1 µM
[11] = viability loss with induced miR-34 in A549 – imaging, A549 dox-inducible miR-34, nuclei and caspase counts, primary screen (AID 1347080); settings: A549 miR-34 inducible, Hoechst nuclei count, 48 h
[12] = target: NAD(+) hydrolase SARM1 (Homo sapiens) (UniProt Q6SZW1); assay: blocking NAD cleavage by SARM1 SAM-TIR – cell lysate, NAD-Glo luminescence (AID 1508614;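 active means compound whose remaining NAD level is above about 45 nM, limit read from the data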); settings: SAM-TIR HEK293T lysate NADase, at 1 µM, stronger effect = higher value
NAD(+) hydrolase SARM1 (Homo sapiens), sequence (Q6SZW1 whole entry, looked up): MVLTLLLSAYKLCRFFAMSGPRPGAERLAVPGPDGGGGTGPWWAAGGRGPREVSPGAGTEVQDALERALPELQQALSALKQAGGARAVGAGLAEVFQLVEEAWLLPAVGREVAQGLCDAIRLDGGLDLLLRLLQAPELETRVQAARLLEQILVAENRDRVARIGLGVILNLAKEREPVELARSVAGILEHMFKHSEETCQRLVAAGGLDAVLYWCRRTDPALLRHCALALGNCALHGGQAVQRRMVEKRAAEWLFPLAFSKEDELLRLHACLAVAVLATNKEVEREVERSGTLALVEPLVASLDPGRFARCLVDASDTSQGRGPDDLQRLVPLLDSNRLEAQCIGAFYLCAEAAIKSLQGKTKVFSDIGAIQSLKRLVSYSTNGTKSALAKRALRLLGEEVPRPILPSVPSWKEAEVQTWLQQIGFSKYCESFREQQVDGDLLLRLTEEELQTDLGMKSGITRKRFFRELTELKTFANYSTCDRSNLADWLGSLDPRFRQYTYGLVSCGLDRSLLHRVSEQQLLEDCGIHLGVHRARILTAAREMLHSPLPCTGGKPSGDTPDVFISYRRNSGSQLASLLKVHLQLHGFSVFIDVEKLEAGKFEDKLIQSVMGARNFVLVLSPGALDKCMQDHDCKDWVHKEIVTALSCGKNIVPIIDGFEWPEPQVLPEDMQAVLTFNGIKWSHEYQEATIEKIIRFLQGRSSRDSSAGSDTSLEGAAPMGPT

[13] = test system: Aerobactin synthetase IucA (Klebsiella pneumoniae); assay: inhibition of K. pneumoniae IucA enzyme – biochemical, Tocris library, absorbance (AID 1345561; call rule not given here;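 further: 100% = enzyme without compound and 0% = no enzyme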); settings: purified IucA enzyme assay, absorbance (OD) read-out; stronger effect = lower value;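 tested at 8 µM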
[14] = MELAS cybrid and Rieske KO viability enhancers – cell-based, MELAS cybrids, Rieske KO mouse fibroblasts, CellTiter-Glo, primary screen (AID 1508586;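 active means mean z-score across replicates of 1.96 or higher in either the MELAS or the Rieske mutant cell line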;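 further: z relative to plate mean and SD of compound and empty wells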); settings: low glucose
[15] = galactose survival enhancers in mitochondrial complex I cybrids – cell-based, galactose medium, ATP luminescence, primary screen (AID 1645843;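 active means z-score of at least 1.8 in each of two replicates, scored against plate mean and spread of sample wells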;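 further: positive z means more ATP and so rescue of galactose-driven cybrid death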); settings: complex I mutant cybrid cells, 72 h, stronger effect = higher value
[16] = viability loss in pontine glioma line – cell-based, SU-DIPG-XIII, MIPE4.0, CellTiter-Glo, qHTS, dose response (AID 1347061; cut-off not given, nearly all actives have AC50 up to about 37 µM;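 further: cells exposed to compound for 48 hours before readout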); settings: CellTiter-Glo ATP luminescence
[17] = growth inhibition of DIPG cells – cell-based, MIPE5.0 library, qHTS (AID 1347068; cut-off not given, nearly all actives have IC50 up to about 30 µM;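 on IC50: cells exposed to compound for 48 hours before viability readout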); settings: SU-DIPG-XXV viability
[18] = viability loss in pontine glioma line – cell-based, SU-DIPG-XVII, MIPE5.0, CellTiter-Glo, qHTS, dose response (AID 1347060; cut-off not given, nearly all actives have AC50 up to about 26 µM;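 further: cells exposed to compound for 48 hours before viability readout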); settings: CellTiter-Glo ATP luminescence
[19] = viability loss in pontine glioma line – cell-based, JHH-DIPG-1, MIPE4.0, CellTiter-Glo, qHTS, dose response (AID 1347062; cut-off not given, nearly all actives have AC50 up to about 27 µM;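 further: cells exposed to compound for two days before readout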); settings: JHH-DIPG-1 viability, CellTiter-Glo ATP luminescence
[20] = stronger effect = lower value, cell number ratio, induced over uninduced
[21] = measured here: relative caspase fold change +Dox/-Dox
[22] = measured here: total cells with miR-34 induction, stronger effect = lower value
[23] = measured here: total cells without miR-34 induction
[24] = MELAS cybrid survival, CellTiter-Glo 48 h, stronger effect = higher value
[25] = Rieske KO mouse fibroblast survival, CellTiter-Glo 72 h

Compound: O=C(OOC(=O)c1ccccc1)c1ccccc1
- parasite load remaining [1]: 39% (inactive)
- viability [1]: 82.1%
- nuclear beta-catenin stimulation ([2]; at 10 µM): 2.3% (inactive)
- nuclear beta-catenin stimulation ([2]; stimulation, at 2 µM): 0.3%
- insulin secretion stimulation [3]: -1.3% (inactive)
- viability decrease [4]: -5.45% (inactive)
- tube area decrease [5]: -15.4% (inactive)
- GLP1 secretion stimulation [6]: -3.2% (inactive)
- inhibition of viability [7]: 1.1% (inactive)
- viability decrease (inhibition) [8]: 10% (inactive)
- viability decrease (inhibition) [9]: 18.9% (inactive)
- red/green cell ratio (normalised) ([10]; actives lie on both sides, counts scaled to control wells, 1 = unselective): 1.04 (inactive)
- normalised cell number ([10]; measured here: epithelial PC-3E GFP cell survival): 1.11
- normalised cell number ([10]; measured here: mesenchymal TEM4-18 mCherry cell survival): 1.15
- fold change [11, 20]: 0.948 (inactive)
- fold change [11, 21]: 3.94
- cell count [11, 22]: 10800
- cell count [11, 23]: 11400
- remaining NAD [12]: 10 nM (inactive)

Compound: CC(C)C(=O)c1c(C(C)C)nn2ccccc12
- parasite load remaining [1]: 83.4% (inactive)
- viability [1]: 97%
- nuclear beta-catenin stimulation ([2]; at 10 µM): -0.8% (inactive)
- nuclear beta-catenin stimulation ([2]; stimulation, at 2 µM): 0.4%
- insulin secretion stimulation [3]: 24.5% (active)
- viability decrease [4]: 39.4% (inactive)
- tube area decrease [5]: -13.6% (inactive)
- GLP1 secretion stimulation [6]: 3.4% (inactive)
- inhibition of viability [7]: 31.8% (inactive)
- viability decrease (inhibition) [8]: 5% (inactive)
- viability decrease (inhibition) [9]: 1.8% (inactive)
- remaining activity [13]: 110% (inactive)
- fold change [11, 20]: 1.02 (inactive) and 0.934 (inactive) and 0.944 (inactive)
- fold change [11, 21]: 0.854 and 0.782 and 0.951
- cell count [11, 22]: 9930 and 7850 and 8420
- cell count [11, 23]: 9700 and 8400 and 8930
- z-score [14, 24]: 1.07 (inactive) and 0.83 (inactive)
- z-score [14, 25]: -0.15 and -1.19
- z-score [15]: 0.105 (inactive) and -0.07 (inactive) and 0.255 (inactive)

Compound: Cc1cc(C)c(/C=C2\C(=O)Nc3ccccc32)[nH]1
- parasite load remaining [1]: 27.2% (inactive)
- viability [1]: 69.7%
- nuclear beta-catenin stimulation ([2]; at 10 µM): 9.9% (inactive)
- nuclear beta-catenin stimulation ([2]; stimulation, at 2 µM): 0.7%
- insulin secretion stimulation [3]: -0.8% (inactive)
- viability decrease [4]: 20.1% (inactive)
- tube area decrease [5]: 99.7% (active)
- GLP1 secretion stimulation [6]: 12.8% (inactive)
- inhibition of viability [7]: -18.7% (inactive)
- viability decrease (inhibition) [8]: 48.7% (inactive)
- viability decrease (inhibition) [9]: 37.2% (inactive)
- remaining activity [13]: 104% (inactive)
- fold change [11, 20]: 1.05 (inactive) and 0.921 (inactive) and 0.87 (inactive)
- fold change [11, 21]: 0.773 and 1.14 and 1.43
- cell count [11, 22]: 4600 and 5070 and 6640
- cell count [11, 23]: 4380 and 5510 and 7630
- z-score [15]: 0.06 (inactive) and 0.095 (inactive)

Compound: C[C@@H](CN1CC(=O)NC(=O)C1)N1CC(=O)NC(=O)C1
- nuclear beta-catenin stimulation ([2]; at 10 µM): 9.7% (inactive)
- nuclear beta-catenin stimulation ([2]; stimulation, at 2 µM): 13.9%
- insulin secretion stimulation [3]: 5.3% (inactive)
- viability decrease [4]: 70.9% (active)
- tube area decrease [5]: 37.9% (inactive)
- GLP1 secretion stimulation [6]: -2.7% (inactive)
- inhibition of viability [7]: 62% (active)
- viability decrease (inhibition) [8]: 53.1% (active)
- viability decrease (inhibition) [9]: 47.2% (inactive)
- remaining activity [13]: 106% (inactive)
- outcome [16]: inactive
- outcome [17]: inactive
- fold change [11, 20]: 0.977 (inactive)
- fold change [11, 21]: 1.07
- cell count [11, 22]: 8720
- cell count [11, 23]: 8920
- z-score [15]: 0.075 (inactive)

Compound: CC(C)OC(=O)c1cc2c(OCC(O)CNC(C)(C)C)cccc2[nH]1 (stereo unspecified)
- nuclear beta-catenin stimulation ([2]; at 10 µM): 0.4% (inactive)
- nuclear beta-catenin stimulation ([2]; stimulation, at 2 µM): 5.8%
- insulin secretion stimulation [3]: 13.3% (inactive)
- viability decrease [4]: 9.2% (inactive)
- tube area decrease [5]: 1.9% (inactive)
- GLP1 secretion stimulation [6]: 4.8% (inactive)
- inhibition of viability [7]: 40.5% (active)
- viability decrease (inhibition) [8]: 58.6% (active)
- viability decrease (inhibition) [9]: 7.6% (inactive)
- remaining activity [13]: 116% (inactive)
- fold change [11, 20]: 0.915 (inactive)
- fold change [11, 21]: 0.769
- cell count [11, 22]: 9290
- cell count [11, 23]: 10200
- z-score [15]: -0.48 (inactive)

Compound: CC[C@]1(O)C[C@H]2CN(CCc3c([nH]c4ccccc34)[C@@](C(=O)OC)(c3cc4c(cc3OC)N(C=O)[C@H]3[C@@](O)(C(=O)OC)[C@H](OC(C)=O)[C@]5(CC)C=CCN6CC[C@]43[C@@H]65)C2)C1
- parasite load remaining [1]: 14.9% (inactive)
- viability [1]: 84%
- nuclear beta-catenin stimulation ([2]; at 10 µM): 44% (active)
- nuclear beta-catenin stimulation ([2]; stimulation, at 2 µM): 76%
- insulin secretion stimulation [3]: -1.1% (inactive)
- viability decrease [4]: 98.6% (active)
- tube area decrease [5]: 109% (active)
- GLP1 secretion stimulation [6]: 4.5% (inactive)
- inhibition of viability [7]: 67% (active)
- viability decrease (inhibition) [8]: 56% (active)
- viability decrease (inhibition) [9]: 59.1% (active)
- remaining activity [13]: 121% (inactive)
- AC50 [18]: 0.0295 µM (active)
- AC50 [19]: 0.00526 µM (active)
- IC50 [17]: 0.235 µM (active)
- fold change [11, 20]: 0.912 (inactive) and 1.12 (inactive)
- fold change [11, 21]: 1.85 and 0.866
- cell count [11, 22]: 1380 and 1910
- cell count [11, 23]: 1510 and 1710
- z-score [14, 24]: -2.16 (inactive)
- z-score [14, 25]: 1.73
- remaining NAD [12]: 10 nM (inactive)
- z-score [15]: -0.515 (inactive) and -1.81 (inactive)

Compound: C[C@H]1O[C@H](O[C@H]2[C@H](O)[C@@H](O)[C@@H](O[C@H]3[C@H](O)[C@@H](O)[C@H](O)O[C@@H]3CO)O[C@@H]2CO)[C@H](O)[C@@H](O)[C@@H]1N[C@H]1C=C(CO)[C@@H](O)[C@H](O)[C@H]1O
- nuclear beta-catenin stimulation ([2]; at 10 µM): -0.6% (inactive)
- nuclear beta-catenin stimulation ([2]; stimulation, at 2 µM): -1.1%
- insulin secretion stimulation [3]: 0.7% (inactive)
- viability decrease [4]: -5.3% (inactive)
- tube area decrease [5]: -8.2% (inactive)
- GLP1 secretion stimulation [6]: -2.2% (inactive)
- inhibition of viability [7]: 18.9% (inactive)
- viability decrease (inhibition) [8]: -0.4% (inactive)
- viability decrease (inhibition) [9]: -0.5% (inactive)
- remaining activity [13]: 108% (inactive)
- fold change [11, 20]: 0.838 (inactive)
- fold change [11, 21]: 1.97
- cell count [11, 22]: 7710
- cell count [11, 23]: 9210
- z-score [14, 24]: -0.1 (inactive)
- z-score [14, 25]: -0.573
- z-score [15]: 0.18 (inactive)

Compound: CC1(c2ccccc2)OC(C(=O)O)=CC1=O (stereo unspecified)
- nuclear beta-catenin stimulation ([2]; at 10 µM): 0.9% (inactive)
- nuclear beta-catenin stimulation ([2]; stimulation, at 2 µM): 1.2%
- insulin secretion stimulation [3]: 0.9% (inactive)
- viability decrease [4]: 1.95% (inactive)
- tube area decrease [5]: 0.2% (inactive)
- GLP1 secretion stimulation [6]: 1.1% (inactive)
- inhibition of viability [7]: -7.4% (inactive)
- viability decrease (inhibition) [8]: 4.5% (inactive)
- viability decrease (inhibition) [9]: 4.95% (inactive)
- remaining activity [13]: 122% (inactive)
- fold change [11, 20]: 0.98 (inactive)
- fold change [11, 21]: 0.832
- cell count [11, 22]: 9820
- cell count [11, 23]: 10000
- z-score [15]: -0.34 (inactive)

Compound: CCN1CCC[C@H]1CNC(=O)c1c(OC)ccc(Br)c1OC
- parasite load remaining [1]: 122% (inactive) and 75.7% (inactive)
- viability [1]: 119% and 100%
- nuclear beta-catenin stimulation ([2]; at 10 µM): 0.4% (inactive)
- nuclear beta-catenin stimulation ([2]; stimulation, at 2 µM): -0.6%
- insulin secretion stimulation [3]: 6.1% (inactive)
- viability decrease [4]: -9.5% (inactive)
- tube area decrease [5]: 19.3% (active)
- GLP1 secretion stimulation [6]: 0.8% (inactive)
- inhibition of viability [7]: 6.8% (inactive)
- viability decrease (inhibition) [8]: -6.9% (inactive)
- viability decrease (inhibition) [9]: 6.8% (inactive)
- remaining activity [13]: 89% (inactive)
- fold change [11, 20]: 0.989 (inactive) and 0.971 (inactive) and 0.881 (inactive)
- fold change [11, 21]: 0.662 and 1.03 and 1.37
- cell count [11, 22]: 9050 and 9640 and 10200
- cell count [11, 23]: 9150 and 9920 and 11500
- z-score [14, 24]: 0.167 (inactive) and 0.0526 (inactive)
- z-score [14, 25]: -0.0474 and -0.355
- z-score [15]: 0.63 (inactive) and 0.485 (inactive)
